This is part of a sample that, as a whole, favours compounds with a hit. Of some 83,000 tested, about 20% had one in any assay.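 In brief: 96-well plates, 48 h treatment, single concentration, percent growth endpoint.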 A number with no mark means an inactive call. Calls of active or inactive are those of the source. How the source made its calls: active means growth percent below 10; inactive means the rest.
Key:
Experiment in all cases: NCI-60 one-dose screen, 48 h (100 = growth as untreated, 0 = no growth, -100 = all killed)
Settings in all cases: 10 µM unless noted
SK-MEL-2 melanoma = tested on: SK-MEL-2 melanoma
EKVX NSCLC = tested on: EKVX NSCLC
SN12C renal = tested on: SN12C renal
UO-31 renal = tested on: UO-31 renal
TK-10 renal = tested on: TK-10 renal
ACHN renal = tested on: ACHN renal
CAKI-1 renal = tested on: CAKI-1 renal
A498 renal = tested on: A498 renal
CCRF-CEM leukemia = tested on: CCRF-CEM leukemia
MOLT-4 leukemia = tested on: MOLT-4 leukemia

Row | SMILES | growth (SK-MEL-2 melanoma) | growth (EKVX NSCLC) | growth (SN12C renal) | growth (UO-31 renal) | growth (TK-10 renal) | growth (ACHN renal) | growth (CAKI-1 renal) | growth (A498 renal) | growth (CCRF-CEM leukemia) | growth (MOLT-4 leukemia)
1 | C=CCc1nc2ccccc2s1 | 107% | 109% | 110% | 63.6% | 94.3% | 101% | 98.3% | 108% | 84.1% | 89.1%
2 | Cc1cccc(C[C@H](NC(=O)Nc2ccc(Cl)cc2F)C(=O)N[C@@H]2C(=O)N3C[C@H](OC(=O)CCN(C)C)C[C@H]3C(=O)N3CCCC[C@H]3C(=O)N[C@@H](C)C(=O)N3C[C@H](C)C[C@H]3C(=O)O[C@H]2C)c1 | 24.4% | 47.3% | 12.5% | 31.1% | 47.8% | 27.5% | 15.5% | -11.1% (active) | 42.4% | 27.8%
3 | O=C(OCc1ccc2c(Cl)cc(Cl)c(O)c2n1)N1CCNCC1 | 59.1% | 33.1% | 32% | 15.3% | 52.1% | 14% | 27% | 24.3% | 26.1% | 33.5%
4 | N/C(=N\c1nc2ccccc2[nH]1)NC(=O)Cc1cccc2ccccc12 | 65.6% | 75.6% | 98.8% | 50.3% | 106% | 88.9% | 82.9% | 80.6% | 86% | 30.4%
5 | COC(=O)[C@]1(C)CC[C@]2(C)CC[C@]3(C)C(=CC(=O)[C@@H]4[C@@]5(C)CCC(=O)NC(C)(C)[C@@H]5CC[C@]43C)[C@@H]2C1 | -83.2% [100 µM] (active) | -45.1% [100 µM] (active) | -81.1% [100 µM] (active) | -93.3% [100 µM] (active) | -26.3% [100 µM] (active) | -39.8% [100 µM] (active) | -20% [100 µM] (active) | -91.4% [100 µM] (active) | -25.4% [100 µM] (active) | -20.7% [100 µM] (active)
6 | CC1(C)CC[C@]23CC[C@]4(C)[C@H](CC[C@@H]5[C@@]6(C)C/C(=C/c7cccnc7)C(=O)C(C)(C)[C@@H]6CC[C@]54C)[C@H]2[C@H]1OC3=O | 27.6% [100 µM] | 74.7% [100 µM] | 41.5% [100 µM] | 34.8% [100 µM] | 55% [100 µM] | 36.9% [100 µM] | 40.6% [100 µM] | 31.5% [100 µM] | 19.3% [100 µM] | 19.4% [100 µM]
7 | COc1ccc(OC)c([N+](=O)[O-])c1C(=O)CNC(C)=O | 109% | 97.5% | 100% | 84.7% | 105% | 100% | 96.4% | 94.1% | 110% | 101%
8 | O=C(N/N=C/c1c(Cl)cccc1Cl)c1cccc(Nc2ccnc(C(F)(F)F)c2)c1 | 92.2% | 74.4% | 91% | 77.4% | 90.8% | 87.5% | 88% | 95.3% | 87.8% | 88.1%
9 | O=C(Nc1cc(F)cc2cccnc12)c1cnc(N2CCNCC2)cn1 | 104% | 82.7% | 75% | 29% | 66.6% | 28.4% | 52.4% | 88.7% | 26.3% | 24.5%
10 | COc1cc(/C=C/C(=O)/C=C/c2ccc(-n3ccnc3C)cc2)ccc1O | 100% | 102% | 91.4% | 4.27% (active) | 88% | 58.8% | 95.6% | 78.8% | 35.5% | 32.4%
11 | Cn1cc(-c2noc(-c3cn(C)c4ncc(F)cc34)n2)c2cc(Br)ccc21 | 103% | 58.4% | 60.2% | 79.8% | 46.5% | 40.3% | 53.5% | 91.9% | 80.8% | 71.1%
12 | CCCSc1nc(N)nc2nc[nH]c12 | 106% | 106% | 98.3% | 93.5% | 154% | 96.4% | 128% | 123% | 115% | 121%
